Measurements: PubChem BioAssay (EPA / NIEHS)
The source made the active and inactive calls. How the source made its calls: active means hit-call score of the fitted dose curve at least 0.9, where 1 is the maximum; inactive means score below 0.9.

Experiments:
[1] = ATG_CRE_CIS: Attagene CIS-FACTORIAL HepG2 Assay for human cAMP Responsive Element (CRE) binding protein 3 (AID 2282926); settings: HepG2 CRE cis-reporter, Attagene multiplexed mRNA; actives raise or lower the signal
In short: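 HepG2 cells transiently transfected with cis-element-driven multiple reporter transcription units; CRE reporter mRNA measured 24 h after dosing by RT-PCR, 6-FAM labelling, HpaI digestion and capillary electrophoresis. Bidirectional fit versus DMSO baseline.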

[2] = biological target: CCAAT/enhancer-binding protein beta (Homo sapiens) (UniProt P17676); assay: ATG_C_EBP_CIS: Attagene CIS-FACTORIAL HepG2 Assay for human CCAAT/Enhancer Binding Protein (C/EBP) beta (AID 2282927); settings: HepG2 Attagene cis-factorial transcription factor reporter; actives raise or lower the signal
Sequence of CCAAT/enhancer-binding protein beta (Homo sapiens) (P17676 whole entry, looked up, the tested form may be a part): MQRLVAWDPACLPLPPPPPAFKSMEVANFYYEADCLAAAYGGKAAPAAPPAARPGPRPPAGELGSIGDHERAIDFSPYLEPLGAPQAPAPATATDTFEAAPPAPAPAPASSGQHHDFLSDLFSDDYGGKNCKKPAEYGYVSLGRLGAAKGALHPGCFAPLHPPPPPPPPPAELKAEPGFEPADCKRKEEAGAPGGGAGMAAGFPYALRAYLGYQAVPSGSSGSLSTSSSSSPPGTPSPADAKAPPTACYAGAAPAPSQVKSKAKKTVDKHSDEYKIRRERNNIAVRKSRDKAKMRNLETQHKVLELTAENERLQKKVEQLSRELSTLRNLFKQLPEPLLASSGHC
In short: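 Chemical-treated HepG2 cells (24 h) bearing cis-regulated reporter constructs were processed for total RNA, then reverse transcription, PCR amplification, fluorescent primer extension and fragment analysis; gain- and loss-of-signal were fitted against DMSO.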

[3] = ATG_CMV_CIS: Attagene CIS-FACTORIAL HepG2 Assay for human CMV (Internal Marker) (AID 2282928); settings: HepG2 CMV promoter reporter, transcription factor profiling; actives raise or lower the signal;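 further: endpoint acts as a background internal control marker rather than a target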
In short: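 Cell system: HepG2, transiently transfected multiple reporter units under cis promoters. Exposure: 24 h. Detection: RT-PCR, FAM labeling, HpaI digestion, capillary electrophoresis. Analysis: bidirectional, DMSO baseline.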

[4] = ATG_DR4_LXR_CIS: Attagene CIS-FACTORIAL HepG2 Assay for human Liver X Receptor (LXR), DR4 submotif (AID 2282929); settings: HepG2 Attagene DR4 cis-reporter, mRNA transcription; actives raise or lower the signal
In short: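 The endpoint is DR4-element-driven reporter transcripts after 24 h chemical exposure of transfected HepG2 cells. These were measured via RT-PCR and capillary electrophoresis, and gain or loss of signal was fitted relative to DMSO controls.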

[5] = ATG_AP_1_CIS: Attagene CIS-FACTORIAL HepG2 Assay for human Activator Protein 1 (AP-1) (AID 2282931); settings: HepG2 Attagene cis-factorial AP-1 reporter mRNA; actives raise or lower the signal
In short: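 Readout is reporter transcript level from endogenous transcription factor activity, quantified by RT-PCR with fluorescent primer extension and capillary electrophoresis. Transiently transfected HepG2 cells, 24 h exposure. Curves fitted both directions versus DMSO.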

[6] = ATG_AP_2_CIS: Attagene CIS-FACTORIAL HepG2 Assay for human Activator Protein 2 (AP-2) (AID 2282932); settings: HepG2 AP-2 cis-reporter, Attagene transcription factor profiling; actives raise or lower the signal
In short: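 HepG2 cells were transiently transfected with multiple cis-promoter reporter transcription units and dosed for 24 h. Reporter mRNA was measured by RT-PCR with capillary electrophoresis fluorescence; bidirectional fits relative to DMSO baseline.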

[7] = ATG_BRE_CIS: Attagene CIS-FACTORIAL HepG2 Assay for human Bone Morphogenetic Protein (BMP) Response Element (BRE) (AID 2282933); settings: HepG2 BMP response element reporter, Attagene transcription factor profiling; actives raise or lower the signal
In short: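 Fluorescence-labelled reporter cDNA fragments, separated by capillary electrophoresis, gave the signal for this component of a 52-readout multiplex. HepG2 cells were transfected, exposed to chemicals for 24 h, and compared with DMSO using bidirectional fitting.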

[8] = biological target: Aryl hydrocarbon receptor (Homo sapiens) (UniProt P35869); assay: ATG_Ahr_CIS: Attagene CIS-FACTORIAL HepG2 Assay for human Aryl Hydrocarbon Receptor (Ahr) (AID 2282930); settings: HepG2 AhR cis-factorial reporter transcription; actives raise or lower the signal
Sequence of Aryl hydrocarbon receptor (Homo sapiens) (P35869 whole entry, looked up): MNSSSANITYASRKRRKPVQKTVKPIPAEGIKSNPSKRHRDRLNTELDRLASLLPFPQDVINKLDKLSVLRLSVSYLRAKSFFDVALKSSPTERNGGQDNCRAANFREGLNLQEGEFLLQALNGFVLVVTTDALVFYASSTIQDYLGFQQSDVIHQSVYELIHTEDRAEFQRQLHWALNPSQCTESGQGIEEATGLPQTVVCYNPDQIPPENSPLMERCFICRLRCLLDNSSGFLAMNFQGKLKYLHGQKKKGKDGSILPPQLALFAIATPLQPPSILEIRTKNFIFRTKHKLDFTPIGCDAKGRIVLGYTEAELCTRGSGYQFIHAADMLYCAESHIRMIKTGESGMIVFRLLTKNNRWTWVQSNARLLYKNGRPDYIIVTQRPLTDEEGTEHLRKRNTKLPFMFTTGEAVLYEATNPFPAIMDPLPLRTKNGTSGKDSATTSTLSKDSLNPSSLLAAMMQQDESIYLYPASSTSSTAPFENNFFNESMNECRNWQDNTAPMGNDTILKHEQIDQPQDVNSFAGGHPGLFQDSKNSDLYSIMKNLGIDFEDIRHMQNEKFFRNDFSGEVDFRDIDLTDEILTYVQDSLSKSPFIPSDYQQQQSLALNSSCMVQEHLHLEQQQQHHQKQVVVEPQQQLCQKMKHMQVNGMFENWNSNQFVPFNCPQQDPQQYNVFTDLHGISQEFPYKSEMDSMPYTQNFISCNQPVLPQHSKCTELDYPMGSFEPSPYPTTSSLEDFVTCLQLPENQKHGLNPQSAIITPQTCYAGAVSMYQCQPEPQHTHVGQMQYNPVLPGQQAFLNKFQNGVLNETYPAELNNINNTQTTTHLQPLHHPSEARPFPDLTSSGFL
In short: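 Following 24 h of chemical dosing, transfected HepG2 liver cells with cis-driven reporter units were lysed for RNA; reporter mRNA was quantified via RT-PCR and capillary electrophoresis, and responses fitted bidirectionally from DMSO.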

[9] = biological target: Retinoic acid receptor alpha (Homo sapiens) (UniProt P10276); assay: ATG_DR5_RAR_CIS: Attagene CIS-FACTORIAL HepG2 Assay for human Retinoic Acid Receptor Alpha (RARE), DR5 submotif (AID 2282934); settings: HepG2 Attagene cis-factorial RARE DR5 reporter, mRNA; actives raise or lower the signal;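 on AC50: reporter responds to endogenous RAR alpha beta and gamma in HepG2 not RARA alone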
Sequence of Retinoic acid receptor alpha (Homo sapiens) (P10276 whole entry, looked up): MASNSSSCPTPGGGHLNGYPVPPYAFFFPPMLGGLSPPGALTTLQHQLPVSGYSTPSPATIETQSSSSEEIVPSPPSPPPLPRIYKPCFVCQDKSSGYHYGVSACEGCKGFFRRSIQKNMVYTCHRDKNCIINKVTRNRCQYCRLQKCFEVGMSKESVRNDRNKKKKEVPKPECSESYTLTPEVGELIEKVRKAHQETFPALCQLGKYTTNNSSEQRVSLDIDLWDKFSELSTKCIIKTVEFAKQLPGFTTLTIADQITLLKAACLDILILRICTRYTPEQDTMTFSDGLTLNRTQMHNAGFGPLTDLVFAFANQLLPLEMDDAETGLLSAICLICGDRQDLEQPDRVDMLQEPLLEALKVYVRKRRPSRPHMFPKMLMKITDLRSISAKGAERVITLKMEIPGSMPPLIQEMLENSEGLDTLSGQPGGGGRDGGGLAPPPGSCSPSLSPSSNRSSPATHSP
In short: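 Transfected HepG2 reporter cells are exposed to chemicals for 24 h. Then RNA is extracted and the DR5 element reporter transcript is measured by RT-PCR and capillary electrophoresis, with bidirectional curve fitting relative to DMSO.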

Row | SMILES | outcome [1] | outcome [2] | outcome [3] | outcome [4] | outcome [5] | outcome [6] | outcome [7] | outcome [8] | outcome [9] | AC50 [3] | AC50 [4] | AC50 [5] | AC50 [9] | AC50 [8]
1 | Nc1ccn([C@H]2CC[C@@H](CO)O2)c(=O)n1 | inactive | inactive | inactive | inactive | inactive | inactive | inactive |  |  |  |  |  |  | 
2 | N#CCCCC(C#N)CCC#N (stereo unspecified) | inactive | inactive | inactive | inactive | inactive | inactive | inactive | inactive | inactive |  |  |  |  | 
3 | C=C/C(C)=C/C/C=C(\C)CCC=C(C)C | inactive | inactive | inactive | inactive |  | inactive | inactive | inactive |  |  |  |  |  | 
4 | C=C(C)C(=O)OCCC[Si](OC)(OC)OC | inactive | inactive | inactive | inactive | inactive | inactive |  | inactive | inactive |  |  |  |  | 
5 | CN1CCc2cccc3c2[C@H]1Cc1ccc(O)c(O)c1-3 | inactive | inactive |  |  |  | inactive | inactive |  |  | 5.76 µM (active) | 18.8 µM (active) | 3.75 µM (active) | 1.67 µM (active) | 
6 | CCC(C)COC(=O)CC(C)C (stereo unspecified) | inactive | inactive | inactive | inactive |  | inactive | inactive | inactive | inactive |  |  |  |  | 
7 | C=COCC1CCC(COC=C)CC1 (stereo unspecified) | inactive | inactive | inactive | inactive |  | inactive | inactive | inactive |  |  |  |  |  | 
8 | NC(=O)c1cccnc1 | inactive | inactive | inactive | inactive |  | inactive | inactive |  |  |  |  |  |  | 29 µM (active)
9 | CCO[Si](CC)(OCC)OCC | inactive | inactive | inactive |  | inactive | inactive |  | inactive | inactive |  | 155 µM (active) |  |  | 
10 | CCCCCCCC(=O)N(C)C | inactive | inactive | inactive | inactive | inactive | inactive | inactive |  |  |  |  |  |  | 
11 | CCO[Si](CCC#N)(OCC)OCC | inactive | inactive | inactive | inactive | inactive | inactive | inactive |  |  |  |  |  |  | 
12 | CN(C)C | inactive | inactive | inactive | inactive |  | inactive |  | inactive |  |  |  |  |  | 
13 | CCCCCCOC(C)=O | inactive | inactive | inactive | inactive |  | inactive | inactive | inactive |  |  |  |  |  | 
